High-throughput results deposited in PubChem by The Scripps Research Institute Molecular Screening Center.
LYPLA2 counter: counter-screen for PME1 inhibitors: inhibitors of human LYPLA2; inhibition, % at 5.9 µM; O95372; recombinant LYPLA2, FP-Rh probe fluorescence polarization; 320,000 tested, 0.38% active;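 active = inhibition above the screen-wide mean plus 3 SD, limit set per campaign, cut at about 26% in these data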;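 also: 0% = LYPLA2 with DMSO and 100% = wells lacking LYPLA2 enzyme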
LYPLA1 counter: blocks human lysophospholipase 1, a PME1 counter-screen; recombinant LYPLA1, FP-Rh probe fluorescence polarization; AID 2174; 320,000 tested, 0.16% active; O75608; inhibition, % at 5.9 µM;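 active = inhibition above the mean of all tested compounds plus 3 SD, set per campaign, cut at about 14% in these data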;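 also: inhibitors block serine hydrolase probe labeling of LYPLA1 so polarization falls; 0% = enzyme with DMSO and 100% = wells lacking LYPLA1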
GSTO1 counter: counter-screen for RBBP9 inhibitors: inhibitors of human GSTO1; recombinant GSTO1, activity-based probe fluorescence polarization; inhibition, % at 5.96 µM; 300,000 tested, 1.1% active;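 active = inhibition above the campaign mean inhibition plus 3 SD, cut at about 35% in these data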;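 also: 0% = GSTO1-1 with DMSO and 100% = wells lacking GSTO1-1 enzyme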
Fam108B inh: blocks mouse Fam108B hydrolase in RBBP9 counter-screen; recombinant Fam108B, FP-Rh probe fluorescence polarization; inhibition, % at 9.51 µM; 300,000 tested, 0.33% active; AID 1947;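 active = inhibition above the screen mean inhibition plus 3 SD, computed separately per campaign, cut at about 18% in these data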;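 also: inhibitors lower polarization as less probe binds the enzyme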
PAD4 inh: blocks human protein arginine deiminase 4 | Q9UM07 | recombinant PAD4, RCA probe fluorescence polarization | inhibition, % at 6.36 µM | 330,000 tested, 0.41% active;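 active = percent inhibition above a cutoff equal to the mean of all tested compounds plus 3 SD, cut at about 15% in these data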;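 also: 0% = PAD4 with RCA probe and DMSO and 100% = probe without PAD4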
Target sequence (Q9UM07 whole entry, looked up): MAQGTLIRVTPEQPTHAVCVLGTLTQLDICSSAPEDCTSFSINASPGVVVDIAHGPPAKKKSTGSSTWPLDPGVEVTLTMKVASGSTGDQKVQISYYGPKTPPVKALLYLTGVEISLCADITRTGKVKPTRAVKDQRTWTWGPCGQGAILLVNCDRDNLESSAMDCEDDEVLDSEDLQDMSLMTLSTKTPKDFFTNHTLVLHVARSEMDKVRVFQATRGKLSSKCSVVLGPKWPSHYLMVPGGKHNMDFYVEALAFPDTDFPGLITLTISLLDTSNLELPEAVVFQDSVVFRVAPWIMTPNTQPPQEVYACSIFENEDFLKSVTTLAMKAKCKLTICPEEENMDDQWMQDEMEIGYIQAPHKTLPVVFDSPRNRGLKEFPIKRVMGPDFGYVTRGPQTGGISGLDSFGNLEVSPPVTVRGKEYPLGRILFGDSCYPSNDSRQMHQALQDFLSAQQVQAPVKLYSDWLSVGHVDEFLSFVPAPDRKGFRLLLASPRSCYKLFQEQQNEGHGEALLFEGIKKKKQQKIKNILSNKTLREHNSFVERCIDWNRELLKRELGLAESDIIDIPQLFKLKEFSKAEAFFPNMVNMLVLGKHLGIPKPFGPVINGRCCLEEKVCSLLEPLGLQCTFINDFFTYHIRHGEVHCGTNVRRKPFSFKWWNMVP
PME-1 inh: PME-1 (human) inhibition; 320,000 tested, 0.53% active; AID 2130; recombinant PME-1, FP-Rh probe fluorescence polarization; inhibition, % at 5.9 µM;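 active = inhibition above the campaign mean of all compounds plus 3 SD, cut at about 26% in these data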;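 also: competitive labeling of PME-1 active site by serine hydrolase directed probe; 0% = PME-1 with DMSO and 100% = wells lacking PME-1 enzyme; inhibitors block probe labeling so polarization falls and inhibition rises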
LYPLA1 conf: LYPLA1 (human) inhibition, confirmation counter-screen | shares compounds with LYPLA1 counter | inhibition, % at 5.9 µM | recombinant LYPLA1, FP-Rh probe fluorescence polarization | 480 tested, 69% active;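 active = mean inhibition across replicates above the hit cutoff set in the primary screen, cut at about 15% in these data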;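 also: loss of FP-Rh probe labeling of LYPLA1 seen as lower polarization; 0% = LYPLA1 with DMSO and 100% = wells lacking LYPLA1 enzyme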
LYPLA2 confirm: LYPLA2 (human) inhibition, confirmation counter-screen | shares compounds with LYPLA2 counter | recombinant LYPLA2, FP-Rh probe fluorescence polarization | inhibition, % at 5.9 µM | 1,100 tested, 72% active;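 active = mean inhibition across replicates above the hit cutoff set in the primary screen, cut at about 26% in these data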;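 also: blocked labeling of the enzyme by serine hydrolase FP-Rh probe lowers polarization; 0% = enzyme with DMSO and 100% = wells lacking LYPLA2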
PAD4 FP conf: confirmation of human PAD4 inhibitors | shares compounds with PAD4 inh | recombinant PAD4, RCA probe fluorescence polarization | inhibition, % at 6.36 µM | 1,200 tested, 28% active | AID 488796;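 active = mean inhibition across replicates above the hit cutoff set by the earlier primary screen, cut at about 15% in these data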;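 also: inhibitors block active-site labeling by the probe so polarization falls; 0% = PAD4 with probe and DMSO and 100% = probe without PAD4 enzyme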
* marks the source's active call; other numbers are inactive results; . = not tested or not shown; + = active, no number. Shown are actives, neighbours in structure and some others; about 1.8% of the full set was active somewhere.

SMILES	LYPLA2 counter	LYPLA1 counter	GSTO1 counter	Fam108B inh	PAD4 inh	PME-1 inh	LYPLA1 conf	LYPLA2 confirm	others
CCN(CC)c1ccc(/C=C2/C(=O)ON=C2C)cc1	-2.2	-2.4	8.7	-0.3	-4.2	-3.3	.	.
COc1ccc(C(CNC(=O)COc2ccc(-c3ccccc3)cc2)N2CCOCC2)cc1 (stereo not given)	43.6*	44.8*	-5.7	1.3	3.4	5.0	56.8*	44.7*
COc1ccc(CC(C)N2CCN(c3cccc(C(F)(F)F)c3)CC2)cc1OC (stereo not given)	30.9*	24.9*	8.8	3.8	-1.1	0.2	32.0*	35.3*
CC(C)(C)C(=O)Nc1ccc(C(=O)Nc2cccc(Oc3ccc(C(=O)O)c(C(=O)O)c3)c2)cc1	30.9*	2.0	-2.9	-2.6	-1.4	-8.2	.	21.3
COc1ccc(CN2CCN(Cc3cccc(Oc4ccccc4)c3)CC2)c(OC)c1OC	26.3*	21.1*	-1.1	2.7	1.7	0.3	31.2*	21.3
CC(=O)c1sc(NC(=O)C2CCN(C(=O)c3ccccc3C)CC2)nc1-c1ccccc1	26.8*	24.7*	-6.5	0.6	-0.2	10.5	32.4*	13.8
Cc1ccc(C)c(NC(=S)Nc2cccc3cnccc23)c1	-0.1	-2.4	11.2	0.6	-4.0	0.4	.	.
COc1ccccc1CNC(=O)COC(=O)C1CCN(S(=O)(=O)c2ccccc2)CC1	-4.6	-2.1	4.6	0.7	-0.7	14.1	.	.
CCOc1ccc(/C=C2\SC(=S)NC2=O)cc1OC	-4.4	-0.5	-8.3	-4.0	-7.2	-16.4	.	.
COc1ccc(S(=O)(=O)N2CCN(c3cnccn3)CC2)cc1OC	.	.	.	.	1.4	.	.	.
COc1ccc(/C=C2\N=C(SC)SC2=O)cc1OC	-3.1	1.9	-8.5	4.9	-4.9	1.5	.	.
O=C1CC(N2CCN(c3cccc(C(F)(F)F)c3)CC2)C(=O)N1c1ccc(F)cc1 (stereo not given)	55.0*	2.2	7.4	-3.0	0.8	-8.2	.	48.7*
CCNC(=O)c1c(O)c2ccccc2[nH]c1=O	3.7	-2.5	5.9	1.0	5.5	5.9	.	.
COc1ccc(N2CCN(C(=O)c3ccc(-c4ccccc4)cc3)CC2)cc1	34.3*	1.2	4.1	2.8	4.2	-0.3	.	34.8*
Cc1ccc(S(=O)(=O)NCc2ccc3c(c2)cc(C)n3C)cc1	1.8	1.2	0.7	-1.5	11.4	4.2	.	.
COc1ccc(NC(=O)COC(=O)c2ccc(Cl)c(S(N)(=O)=O)c2)c([N+](=O)[O-])c1	2.1	0.8	-0.8	-0.8	-4.8	2.6	.	.
c1ccc(CCc2cc3ccccc3[nH]2)cc1	-1.6	-5.0	.	.	-2.6	-1.2	.	.
CCOc1ccc(CCNC(=O)c2ccc3c(=O)[nH]c4c(C(=O)NC(C)C)sc(=S)n4c3c2)cc1	9.8	-0.2	-3.1	11.0	-2.8	10.4	.	.
COc1ccc2cc(C[C@@H]3CC[C@@H](CO)O3)ccc2c1	.	.	.	.	3.0	.	.	.
O=C(CN1C(=O)c2ccccc2C1=O)Nc1ccccc1C(=O)NC1CCCCC1	-1.6	-0.7	0.6	2.7	-4.2	6.9	.	.
CCc1ccccc1OCC(=O)Nc1cc(S(=O)(=O)N(CC)CC)ccc1N1CCOCC1	-2.1	-3.1	.	.	1.4	12.3	.	.
OC(CN1CCN(c2cccc(C(F)(F)F)c2)CC1)c1c[nH]c2ccccc12 (stereo not given)	56.6*	22.6*	-4.5	5.7	-3.2	5.3	29.7*	48.9*
Cc1[nH][nH]c(=O)c1C(c1ccc(N(C)C)c(Br)c1)c1c(C)[nH][nH]c1=O	-6.4	-0.1	20.6	1.9	-10.8	5.0	.	.
Cc1cc(N2CCN(C)CC2)ccc1NC(=O)c1ccc(-c2ccc(Cl)cc2)o1	3.4	0.8	10.9	0.8	-4.4	4.4	.	.
O=C(CSCc1ccccc1Br)Nc1ccccc1	37.1*	16.4*	-5.7	-2.9	-4.2	3.1	31.8*	47.2*
SMILES	LYPLA2 counter	LYPLA1 counter	GSTO1 counter	Fam108B inh	PAD4 inh	PME-1 inh	LYPLA1 conf	LYPLA2 confirm	others
O=[N+]([O-])c1ccc(Sc2ccc(Cl)c(Cl)c2)nc1	39.5*	3.2	5.4	4.0	1.8	-1.4	.	31.0*
COc1ccc(OC)c(NC(=O)c2ccc(-n3cccn3)nc2)c1	-1.8	2.5	0.6	-0.6	-0.9	-3.0	.	.
O=C1C2CC(O)CN2C(=S)N1Cc1ccccc1 (stereo not given)	-2.1	-0.9	5.3	3.3	3.4	1.7	.	.
C/C(=N/OC(=O)C1CC1)c1cc(-c2ccc(Cl)cc2)no1	37.4*	4.5	9.3	5.2	-3.2	-0.5	.	22.1
Cc1ncc([N+](=O)[O-])n1CC(=O)NC1CCCCCC1	27.9*	-4.0	-3.0	6.6	-2.7	2.8	.	32.6*
COc1cc(CNc2ccc(O)cc2)cc(Br)c1OCc1ccccc1F	17.6	18.0*	85.7*	9.0	27.6*	41.6*	-0.6	.	PAD4 FP conf=8.0
Cc1ccc(C2CC(=O)Oc3cc(O)ccc32)cc1 (stereo not given)	22.6	22.1*	27.3	14.9	59.8*	22.6	18.5*	.	PAD4 FP conf=63.1*
CCOc1ccccc1OCCCC(=O)N1CCN(S(=O)(=O)c2cccc(F)c2)CC1	-5.2	-4.5	2.8	3.3	-1.1	3.7	.	.
CCn1c(CSc2nc3ccccc3[nH]2)nc2cc(C(=O)O)ccc21	23.6	20.4*	12.2	12.5	31.6*	19.2	13.7	.	PAD4 FP conf=34.1*
O=C(c1ccc(NS(=O)(=O)c2ccccc2)cc1)N1CCN(c2ccccc2)CC1	11.2	2.8	.	.	0.3	5.9	.	.
Cc1ccccc1OCC(O)CN1CCN(CCN2C(=O)c3cccc4cccc(c34)C2=O)CC1 (stereo not given)	39.2*	-3.3	-6.5	-4.7	-3.3	1.0	.	47.8*
O=C(c1ccc(S(=O)(=O)N2CCCCC2)cc1)N1CCN(CCN2C(=O)c3cccc4cccc(c34)C2=O)CC1	34.5*	20.3*	-1.0	3.5	-5.9	4.1	42.2*	59.8*
COC(=O)c1ccccc1-c1c2ccc(=N)cc-2oc2cc(N)ccc12	191.5*	169.8*	.	.	+	150.1*	129.6*	154.6*	PAD4 FP conf=144.9*
CCn1c(SCc2ccc(Cl)cc2Cl)nc2nc3c(cc2c1=O)CCCC3	-1.5	0.3	1.7	-3.5	-1.8	1.0	.	.
COc1ccc(C(=O)NC(=S)Nc2ccc(CN3CCOCC3)cc2)cc1Br	43.7*	15.1*	3.3	1.9	-1.8	2.3	21.8*	47.3*
